Where “and” joins values, the source holds several entries; their conditions need not be identical. Equal entries are not always repeated. Inconclusive results are not listed. The source holds several records for some structures; these can differ, active in one and inactive in another. Calls of active or inactive are those of the source. The calls were made as follows, unless noted: active = hit-call score of the fitted dose curve at least 0.9, where 1 is the maximum; inactive = score below 0.9.
Legend:
[1] = BSK_3C_VCAM1: BioMAP Diversity Plus: 3C Assay for Vascular cell adhesion molecule 1 (VCAM1) Biomarker Activity (AID 2282999); conditions: BioMAP 3C HUVEC, VCAM1 ELISA, cytokine-stimulated; actives raise or lower the signal
In short: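 Human umbilical vein endothelial cells (3C system), biomarker read by ELISA 24 h after dosing; bidirectional fit against DMSO baseline. Cytotoxicity tracked by SRB total-protein staining in parallel cultures at biomarker time.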

[2] = BSK_4H_Eotaxin3: BioMAP Diversity Plus: 4H Assay for Eotaxin 3 Biomarker Activity (AID 2283000); conditions: primary human endothelial cells (HUVEC); actives raise or lower the signal
In short: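 HUVEC, 24 h post-dose, ELISA for Eotaxin-3/CCL26. Gain or loss of signal fitted bidirectionally vs DMSO baseline.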

[3] = molecular target: human Peroxisome Proliferator-activated Receptor alpha (PPARa), PPARA (gene 5465) (UniProt Q07869); assay: ATG_PPARa_TRANS: Attagene TRANS-FACTORIAL HepG2 Assay for human Peroxisome Proliferator-activated Receptor alpha (PPARa) (AID 2283001; active = hit-call score of the fitted dose curve at least 0.9, where 1 is the maximum;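 as to AC50: potency for gain of reporter signal over DMSO so agonist or activator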)
In short: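 HepG2 cells transiently transfected with multiplexed GAL4-UAS reporters driven by exogenous chimeric NR-Gal4 proteins; reporter mRNA measured after 24 h dosing. Read-out by RT-PCR, 6-FAM labelling, HpaI digestion and capillary electrophoresis; gain of signal versus DMSO.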

[4] = molecular target: human Peroxisome Proliferator-activated Receptor delta (PPARd), PPARD (gene 5467) (UniProt Q03181); assay: ATG_PPARd_TRANS: Attagene TRANS-FACTORIAL HepG2 Assay for human Peroxisome Proliferator-activated Receptor delta (PPARd) (AID 2283002; active = hit-call score of the fitted dose curve at least 0.9, where 1 is the maximum)
In short: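 HepG2 cells transiently transfected with GAL4-UAS multiplexed reporter units driven by exogenous chimeric NR-GAL4 proteins; 24 h compound exposure. Reporter mRNA measured by RT-PCR, 6-FAM primer extension, HpaI digestion and capillary electrophoresis; gain of signal fitted relative to DMSO.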

[5] = read-out: Intercellular Adhesion Molecule 1 (ICAM1), ICAM1 (gene 3383); assay: BSK_3C_ICAM1: BioMAP Diversity Plus: 3C Assay for Intercellular Adhesion Molecule 1 (ICAM1) Biomarker Activity (AID 2283003); conditions: primary human endothelial cells (HUVEC); actives raise or lower the signal
In short: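 HUVEC primary cells stimulated under 3C conditions; ICAM1 measured by ELISA 24 h after compound dosing. Curves fitted bidirectionally against the DMSO baseline. Overt cytotoxicity checked by SRB staining of parallel cultures.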

[6] = molecular target: human Retinoic Acid Receptor beta (RARb), RARB (gene 5915) (UniProt P10826); assay: ATG_RARb_TRANS: Attagene TRANS-FACTORIAL HepG2 Assay for human Retinoic Acid Receptor beta (AID 2283004; active = hit-call score of the fitted dose curve at least 0.9, where 1 is the maximum)
In short: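 HepG2 cells transiently transfected with multiplexed GAL4-UAS reporter units expressing chimeric NR–Gal4 fusions; 24 h compound exposure. Reporter mRNA quantified by RT-PCR, 6-FAM labelling, HpaI digestion and capillary electrophoresis; gain-of-signal fitted against DMSO baseline.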

[7] = molecular target: Retinoic acid receptor alpha (Homo sapiens) (UniProt P10276); assay: ATG_RARa_TRANS: Attagene TRANS-FACTORIAL HepG2 Assay for human Retinoic Acid Receptor alpha (RARa) (AID 2283005; active = hit-call score of the fitted dose curve at least 0.9, where 1 is the maximum)
In short: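 HepG2 transiently transfected with multiplex GAL4-UAS reporter units including a human RARa–GAL4 chimera; 24 h compound exposure. Reporter mRNA quantified by RT-PCR, 6-FAM labeling and capillary electrophoresis; gain of signal versus DMSO.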

[8] = BSK_3C_Proliferation: Cell Proliferation Assessment in the BioMAP Diversity Plus: 3C Assay (AID 2283006); conditions: primary human endothelial cells (HUVEC);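 as to AC50: potency may reflect either rise or fall in cell number versus DMSO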
In short: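 Subconfluent HUVEC (3C system) cultured with chemical; relative cell number read at 48 h by sulforhodamine B total-protein staining (0.1% SRB after 10% TCA fixation, 560 nm). Bidirectional fit relative to DMSO.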

[9] = molecular target: Peroxisome proliferator-activated receptor gamma (Homo sapiens) (UniProt P37231); assay: ATG_PPARg_TRANS: Attagene TRANS-FACTORIAL HepG2 Assay for human Peroxisome Proliferator-activated Receptor-gamma (PPARg) (AID 2283007; active = hit-call score of the fitted dose curve at least 0.9, where 1 is the maximum)
In short: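 After 24 h of chemical exposure, transfected HepG2 cells carrying PPARγ-Gal4 chimera reporter constructs are lysed for RNA. Reporter transcripts are measured by RT-PCR and capillary electrophoresis with fluorescent labelling, and gain of signal is fitted versus DMSO.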

[10] = molecular target: Nuclear receptor subfamily 1 group I member 2 (Homo sapiens) (UniProt O75469); assay: ATG_PXR_TRANS: Attagene TRANS-FACTORIAL HepG2 Assay for human Pregnane X Receptor (PXR) (AID 2283008; active = hit-call score of the fitted dose curve at least 0.9, where 1 is the maximum)
In short: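 Measures mRNA induction of a GAL4-UAS-driven reporter in human HepG2 cells transiently expressing PXR fused to Gal4, following 24 h treatment. DMSO served as negative control and baseline.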

[11] = molecular target: human Retinoic Acid Receptor gamma (RARg), RARG (gene 5916) (UniProt P13631); assay: ATG_RARg_TRANS: Attagene TRANS-FACTORIAL HepG2 Assay for human Retinoic Acid Receptor gamma (RARg) (AID 2283009; active = hit-call score of the fitted dose curve at least 0.9, where 1 is the maximum)
In short: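 HepG2 transiently transfected with GAL4-UAS reporter units and chimeric NR-Gal4 constructs; 24 h compound exposure. Reporter mRNA quantified by RT-PCR, FAM labeling, HpaI digestion and capillary electrophoresis; gain-of-signal versus DMSO.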

[12] = molecular target: human RAR-related Orphan Receptor beta (RORb), RORB (gene 6096) (UniProt Q92753); assay: ATG_RORb_TRANS: Attagene TRANS-FACTORIAL HepG2 Assay for human RAR-related Orphan Receptor beta (RORb) (AID 2283010; active = hit-call score of the fitted dose curve at least 0.9, where 1 is the maximum)
In short: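 HepG2 cells transiently transfected with GAL4-UAS reporter units expressing chimeric NR-Gal4 protein; reporter mRNA measured 24 h after dosing by RT-PCR, 6-FAM labelling and capillary electrophoresis. Gain-of-signal fitted relative to DMSO baseline.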

[13] = molecular target: Retinoic acid receptor RXR-alpha (Homo sapiens) (UniProt P19793); assay: ATG_RXRa_TRANS: Attagene TRANS-FACTORIAL HepG2 Assay for human Retinoid X Receptor alpha (RXRa) (AID 2283012; active = hit-call score of the fitted dose curve at least 0.9, where 1 is the maximum)
In short: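 HepG2 cells transiently transfected with GAL4-UAS reporter units and chimeric RXRa-Gal4 protein, treated 24 h. Reporter mRNA measured by RT-PCR, fluorescent labelling, HpaI digestion and capillary electrophoresis. Induction fitted against DMSO.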

[14] = molecular target: human Retinoid X Receptor beta (RXRb), RXRB (gene 6257) (UniProt P28702); assay: ATG_RXRb_TRANS: Attagene TRANS-FACTORIAL HepG2 Assay for human Retinoid X Receptor beta (RXRb) (AID 2283013; active = hit-call score of the fitted dose curve at least 0.9, where 1 is the maximum)
In short: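 HepG2 cells were transiently transfected with multiplexed GAL4-UAS reporters and a chimeric RXRb-Gal4 construct, then exposed for 24 h. Reporter mRNA was quantified by RT-PCR, FAM labeling, HpaI digestion and capillary electrophoresis; gain of signal was scored against DMSO.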

[15] = molecular target: human Thyroid Receptor alpha (THRa1), THRA (gene 7067) (UniProt P10827); assay: ATG_THRa1_TRANS: Attagene TRANS-FACTORIAL HepG2 Assay for human Thyroid Receptor alpha (THRa1) (AID 2283014; active = hit-call score of the fitted dose curve at least 0.9, where 1 is the maximum)
In short: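 HepG2 cells transiently transfected with multiplexed GAL4-UAS reporter units for exogenous chimeric THRa1-Gal4; reporter mRNA measured 24 h after dosing by RT-PCR, 6-FAM labelling, HpaI digestion and capillary electrophoresis. Gain-of-signal fitted versus DMSO baseline.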

[16] = read-out: E-selectin (Homo sapiens) (UniProt P16581); assay: BSK_3C_Eselectin: BioMAP Diversity Plus: 3C Assay for Eselectin Biomarker Activity (AID 2283015); conditions: primary human endothelial cells (HUVEC); actives raise or lower the signal
In short: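 Primary human umbilical vein endothelial cells (3C system) were dosed with chemical and cell-surface E-selectin measured by ELISA 24 h later. Bidirectional curve fitting used DMSO as negative control and baseline.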

[17] = read-out: Interleukin-1 alpha (IL1a), IL1A (gene 3552); assay: BSK_BE3C_IL1a: BioMAP Diversity Plus: BE3C Assay for Interleukin-1 alpha (IL1a) Biomarker Activity (AID 2283016); conditions: primary human bronchial epithelial cells; actives raise or lower the signal
In short: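 Human primary bronchial epithelial cells, 24 h chemical exposure; IL-1a quantified by ELISA, fitted bidirectionally against DMSO. Cytotoxicity assessed in parallel by SRB total-protein staining at the time of measurement.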

[18] = read-out: Monocyte Chemoattractant Protein-1 (MCP1), CCL2 (gene 6347); assay: BSK_3C_MCP1: BioMAP Diversity Plus: 3C Assay for Monocyte Chemoattractant Protein-1 (MCP1) Biomarker Activity (AID 2283017); conditions: primary human endothelial cells (HUVEC); actives raise or lower the signal
In short: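 Primary human umbilical vein endothelial cells (3C system) were exposed to test chemical for 24 h, after which MCP-1 was quantified by ELISA. Activity was fitted bidirectionally against DMSO as negative control and baseline.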

[19] = read-out: Monocyte Chemoattractant Protein-1 (MCP1), CCL2 (gene 6347); assay: BSK_4H_MCP1: BioMAP Diversity Plus: 4H Assay for Monocyte Chemoattractant Protein-1 (MCP1) Biomarker Activity (AID 2283018); conditions: primary human endothelial cells (HUVEC); actives raise or lower the signal
In short: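 Human umbilical vein endothelial cells (4H system) exposed to chemicals for 24 h in 96-well format. MCP-1 measured by ELISA; bidirectional fitting against DMSO, with SRB total-protein staining in parallel cultures for cytotoxicity.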

Measured: AC50

Sequence of Retinoic acid receptor RXR-alpha (Homo sapiens) (P19793 whole entry, looked up, the tested form may be a part): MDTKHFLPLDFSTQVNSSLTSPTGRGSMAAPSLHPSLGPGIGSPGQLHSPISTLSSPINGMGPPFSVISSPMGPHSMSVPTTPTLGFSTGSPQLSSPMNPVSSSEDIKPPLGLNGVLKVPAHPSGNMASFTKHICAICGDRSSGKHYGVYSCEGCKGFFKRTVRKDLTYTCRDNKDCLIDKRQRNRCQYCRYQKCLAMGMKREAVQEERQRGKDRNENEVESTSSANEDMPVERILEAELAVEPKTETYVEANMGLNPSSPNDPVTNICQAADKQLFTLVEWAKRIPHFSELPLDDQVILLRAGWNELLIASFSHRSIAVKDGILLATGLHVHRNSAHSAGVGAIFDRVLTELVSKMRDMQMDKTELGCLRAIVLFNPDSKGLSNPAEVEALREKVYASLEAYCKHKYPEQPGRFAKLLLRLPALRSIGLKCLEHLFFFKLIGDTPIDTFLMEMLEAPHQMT
Sequence of human Retinoid X Receptor beta (RXRb), RXRB (gene 6257) (P28702 whole entry, looked up, the tested form may be a part): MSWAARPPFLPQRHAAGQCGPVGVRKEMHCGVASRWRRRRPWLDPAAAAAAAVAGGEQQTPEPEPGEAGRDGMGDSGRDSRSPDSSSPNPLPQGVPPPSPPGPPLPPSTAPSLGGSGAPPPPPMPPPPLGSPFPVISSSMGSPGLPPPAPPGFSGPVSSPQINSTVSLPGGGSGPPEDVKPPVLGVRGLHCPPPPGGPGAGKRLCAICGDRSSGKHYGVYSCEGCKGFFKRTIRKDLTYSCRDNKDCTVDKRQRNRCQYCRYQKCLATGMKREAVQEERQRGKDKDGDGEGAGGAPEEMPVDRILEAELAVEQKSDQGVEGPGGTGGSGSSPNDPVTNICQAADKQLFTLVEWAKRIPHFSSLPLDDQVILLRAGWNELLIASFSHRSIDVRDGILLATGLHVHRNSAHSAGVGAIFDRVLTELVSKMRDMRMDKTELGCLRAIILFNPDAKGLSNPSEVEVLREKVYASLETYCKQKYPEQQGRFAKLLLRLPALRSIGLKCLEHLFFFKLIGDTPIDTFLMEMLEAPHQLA
Sequence of human Peroxisome Proliferator-activated Receptor alpha (PPARa), PPARA (gene 5465) (Q07869 whole entry, looked up, the tested form may be a part): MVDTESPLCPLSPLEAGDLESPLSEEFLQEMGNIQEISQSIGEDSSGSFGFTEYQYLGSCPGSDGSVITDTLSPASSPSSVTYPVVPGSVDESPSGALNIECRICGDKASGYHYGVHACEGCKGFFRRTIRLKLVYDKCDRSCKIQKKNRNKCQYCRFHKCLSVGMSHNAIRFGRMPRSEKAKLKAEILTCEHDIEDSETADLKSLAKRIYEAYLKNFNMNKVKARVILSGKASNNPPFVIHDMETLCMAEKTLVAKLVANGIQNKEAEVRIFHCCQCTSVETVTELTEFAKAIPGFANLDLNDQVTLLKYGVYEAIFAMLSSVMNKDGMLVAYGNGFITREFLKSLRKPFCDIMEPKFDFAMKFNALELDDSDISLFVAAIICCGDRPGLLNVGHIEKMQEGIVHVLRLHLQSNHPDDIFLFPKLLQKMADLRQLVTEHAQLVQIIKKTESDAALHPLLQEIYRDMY
Sequence of human Retinoic Acid Receptor gamma (RARg), RARG (gene 5916) (P13631 whole entry, looked up, the tested form may be a part): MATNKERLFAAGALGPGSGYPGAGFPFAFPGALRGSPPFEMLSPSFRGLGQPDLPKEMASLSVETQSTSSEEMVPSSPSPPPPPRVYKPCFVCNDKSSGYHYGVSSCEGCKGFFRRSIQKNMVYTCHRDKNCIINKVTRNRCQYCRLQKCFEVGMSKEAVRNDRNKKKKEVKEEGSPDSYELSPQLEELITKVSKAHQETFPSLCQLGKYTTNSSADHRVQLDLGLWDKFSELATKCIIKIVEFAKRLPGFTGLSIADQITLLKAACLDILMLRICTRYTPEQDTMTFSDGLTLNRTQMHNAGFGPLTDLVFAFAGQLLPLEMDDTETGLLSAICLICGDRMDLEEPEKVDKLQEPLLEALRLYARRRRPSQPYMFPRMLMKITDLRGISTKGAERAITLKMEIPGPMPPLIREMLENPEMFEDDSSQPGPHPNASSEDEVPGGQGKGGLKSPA
Sequence of human Peroxisome Proliferator-activated Receptor delta (PPARd), PPARD (gene 5467) (Q03181 whole entry, looked up, the tested form may be a part): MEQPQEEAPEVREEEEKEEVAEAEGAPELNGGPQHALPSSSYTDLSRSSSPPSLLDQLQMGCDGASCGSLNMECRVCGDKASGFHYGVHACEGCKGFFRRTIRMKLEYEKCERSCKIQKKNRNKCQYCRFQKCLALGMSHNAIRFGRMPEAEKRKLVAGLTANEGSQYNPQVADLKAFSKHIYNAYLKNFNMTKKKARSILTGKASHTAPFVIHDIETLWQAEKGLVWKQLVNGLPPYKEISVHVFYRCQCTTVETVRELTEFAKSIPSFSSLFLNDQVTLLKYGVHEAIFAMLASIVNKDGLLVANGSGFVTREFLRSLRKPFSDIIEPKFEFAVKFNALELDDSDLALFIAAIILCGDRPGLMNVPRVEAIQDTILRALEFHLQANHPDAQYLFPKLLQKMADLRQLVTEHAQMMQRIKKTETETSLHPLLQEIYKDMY
Sequence of Peroxisome proliferator-activated receptor gamma (Homo sapiens) (P37231 whole entry, looked up, the tested form may be a part): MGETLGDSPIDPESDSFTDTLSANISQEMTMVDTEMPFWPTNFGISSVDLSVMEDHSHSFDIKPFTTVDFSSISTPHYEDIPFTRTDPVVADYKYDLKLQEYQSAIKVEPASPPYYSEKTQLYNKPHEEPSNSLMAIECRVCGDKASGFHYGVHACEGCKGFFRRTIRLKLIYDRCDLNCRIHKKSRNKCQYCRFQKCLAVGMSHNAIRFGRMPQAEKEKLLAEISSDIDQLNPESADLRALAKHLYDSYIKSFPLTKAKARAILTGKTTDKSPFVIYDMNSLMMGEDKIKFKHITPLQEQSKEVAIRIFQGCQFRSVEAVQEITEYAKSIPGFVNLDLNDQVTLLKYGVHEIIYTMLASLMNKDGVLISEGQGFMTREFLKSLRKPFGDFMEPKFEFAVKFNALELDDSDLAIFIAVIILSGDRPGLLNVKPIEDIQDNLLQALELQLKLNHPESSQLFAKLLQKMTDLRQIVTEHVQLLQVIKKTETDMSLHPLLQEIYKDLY
Sequence of human RAR-related Orphan Receptor beta (RORb), RORB (gene 6096) (Q92753 whole entry, looked up, the tested form may be a part): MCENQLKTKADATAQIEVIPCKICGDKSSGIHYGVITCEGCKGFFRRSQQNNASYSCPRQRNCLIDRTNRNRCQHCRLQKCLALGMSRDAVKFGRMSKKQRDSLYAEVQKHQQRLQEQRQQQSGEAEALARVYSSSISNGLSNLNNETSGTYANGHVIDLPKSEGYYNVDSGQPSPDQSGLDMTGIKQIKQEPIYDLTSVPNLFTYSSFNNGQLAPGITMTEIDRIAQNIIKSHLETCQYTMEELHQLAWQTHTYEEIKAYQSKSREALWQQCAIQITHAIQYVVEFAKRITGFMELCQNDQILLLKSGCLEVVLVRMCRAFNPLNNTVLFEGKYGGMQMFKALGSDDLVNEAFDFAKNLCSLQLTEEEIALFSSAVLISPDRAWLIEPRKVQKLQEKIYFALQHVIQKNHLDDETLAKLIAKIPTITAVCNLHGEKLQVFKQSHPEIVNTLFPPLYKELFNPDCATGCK
Sequence of Nuclear receptor subfamily 1 group I member 2 (Homo sapiens) (O75469 whole entry, looked up, the tested form may be a part): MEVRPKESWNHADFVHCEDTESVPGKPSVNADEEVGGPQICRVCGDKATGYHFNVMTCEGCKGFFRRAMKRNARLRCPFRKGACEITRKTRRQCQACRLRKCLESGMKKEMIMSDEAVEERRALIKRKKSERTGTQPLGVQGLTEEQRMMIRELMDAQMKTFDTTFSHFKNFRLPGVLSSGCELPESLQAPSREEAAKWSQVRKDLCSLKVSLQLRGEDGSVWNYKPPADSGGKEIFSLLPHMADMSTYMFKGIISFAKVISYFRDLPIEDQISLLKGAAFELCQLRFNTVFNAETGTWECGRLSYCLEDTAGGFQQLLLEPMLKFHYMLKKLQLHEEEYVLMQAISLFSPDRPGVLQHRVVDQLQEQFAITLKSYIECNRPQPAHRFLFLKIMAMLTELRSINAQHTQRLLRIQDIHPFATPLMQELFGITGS
Sequence of human Thyroid Receptor alpha (THRa1), THRA (gene 7067) (P10827 whole entry, looked up, the tested form may be a part): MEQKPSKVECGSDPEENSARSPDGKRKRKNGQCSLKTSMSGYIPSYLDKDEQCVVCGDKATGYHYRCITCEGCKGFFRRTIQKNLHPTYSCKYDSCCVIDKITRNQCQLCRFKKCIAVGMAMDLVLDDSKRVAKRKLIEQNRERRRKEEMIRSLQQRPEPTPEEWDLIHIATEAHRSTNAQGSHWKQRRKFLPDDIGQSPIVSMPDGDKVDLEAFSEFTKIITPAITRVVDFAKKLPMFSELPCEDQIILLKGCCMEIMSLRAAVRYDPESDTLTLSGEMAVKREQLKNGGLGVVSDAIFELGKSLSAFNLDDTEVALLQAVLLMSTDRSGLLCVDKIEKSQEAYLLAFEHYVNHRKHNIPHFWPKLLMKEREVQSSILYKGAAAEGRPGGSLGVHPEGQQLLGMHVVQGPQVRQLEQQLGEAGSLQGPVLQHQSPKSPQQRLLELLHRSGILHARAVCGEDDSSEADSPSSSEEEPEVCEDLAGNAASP
Sequence of human Retinoic Acid Receptor beta (RARb), RARB (gene 5915) (P10826 whole entry, looked up, the tested form may be a part): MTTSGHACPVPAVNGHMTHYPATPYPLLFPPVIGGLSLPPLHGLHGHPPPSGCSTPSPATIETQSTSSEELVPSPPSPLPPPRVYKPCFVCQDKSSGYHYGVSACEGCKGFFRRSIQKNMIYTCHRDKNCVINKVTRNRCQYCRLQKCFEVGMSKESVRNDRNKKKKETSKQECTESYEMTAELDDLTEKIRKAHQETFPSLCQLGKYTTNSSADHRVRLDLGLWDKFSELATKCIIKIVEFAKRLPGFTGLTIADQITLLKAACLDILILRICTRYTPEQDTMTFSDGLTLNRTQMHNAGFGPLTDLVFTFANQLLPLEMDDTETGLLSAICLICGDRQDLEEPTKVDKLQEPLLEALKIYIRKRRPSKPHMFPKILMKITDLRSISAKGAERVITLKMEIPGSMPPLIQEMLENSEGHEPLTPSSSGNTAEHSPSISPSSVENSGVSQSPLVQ

O=C(O)C(F)(F)C(F)(F)C(F)(F)C(F)(F)C(F)(F)C(F)(F)F
active: [3] 18.2 µM and 20.7 µM | [9] 65.4 µM and 72.5 µM | [14] 51.7 µM and 56.5 µM
inactive: [1] | [2] | [4] | [5] | [6] | [7] | [8] | [9] | [10] | [11] | [12] | [13] | [14] | [15] | [16] | [17] | [18] | [19]

CC(C)c1ccc(CO)cc1
not listed: [6] | [7] | [11] | [13]
inactive: all other assays above

CC(=O)OC(c1ccccc1)C(Cl)(Cl)Cl (stereo not drawn)
active: [10] 59 µM
not listed: [6] | [7] | [9] | [11] | [12] | [14]
inactive: all other assays above

CCN1CCC2(CC1)COc1cc3c(cc12)N(C(=O)c1ccc(-c2ccc(-c4nnc(C)o4)cc2C)cc1)CC3
active: [1] 26.9 µM | [2] 24.1 µM | [5] 29.2 µM | [8] 5.23 µM | [16] 28 µM | [17] 13.8 µM | [18] 14 µM | [19] 26 µM
not listed: [9] | [15]
inactive: all other assays above

COC(=O)Cc1ccccc1
not listed: [6] | [7] | [11] | [14] | [15]
inactive: all other assays above

Oc1c(I)cc(I)cc1I
inactive: [4] | [5] | [13] | [14]
active: [1] 15.5 µM | [2] 20 µM | [3] 16.6 µM | [8] 11.4 µM | [10] 6.69 µM | [15] 7.66 µM | [16] 11.3 µM | [17] 8.87 µM | [18] 11.9 µM | [19] 20 µM

O=Cc1cccc(Oc2ccccc2)c1
not listed: [4] | [7] | [9] | [11] | [13]
inactive: all other assays above

Source: PubChem BioAssay (EPA / NIEHS)
